Source: PubChem BioAssay (NCI)
Compounds without any hit were thinned out: in the full panel of roughly 83,000, 20% have a hit.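 Interpretation: 100, growth as untreated; towards 0, rising growth inhibition; 0, no net growth; 0 to -100, cell death. Compounds scoring below 10 were considered active.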 Activity calls are given as the source filed them.

Key:
Assay in all cases: NCI-60 one-dose screen, 48 h (100 = growth as untreated, 0 = no growth, -100 = all killed)
Settings in all cases: 10 µM unless noted
HCT-15 colon = system: HCT-15 colon
HT29 colon = system: HT29 colon
SNB-75 CNS = system: SNB-75 CNS
SNB-19 CNS = system: SNB-19 CNS
U251 CNS = system: U251 CNS
PC-3 prostate = system: PC-3 prostate
SK-MEL-5 melanoma = system: SK-MEL-5 melanoma
UACC-62 melanoma = system: UACC-62 melanoma
LOX IMVI melanoma = system: LOX IMVI melanoma
SK-MEL-28 melanoma = system: SK-MEL-28 melanoma
SK-MEL-2 melanoma = system: SK-MEL-2 melanoma
SN12C renal = system: SN12C renal
UO-31 renal = system: UO-31 renal
TK-10 renal = system: TK-10 renal
ACHN renal = system: ACHN renal
CAKI-1 renal = system: CAKI-1 renal
A498 renal = system: A498 renal
MOLT-4 leukemia = system: MOLT-4 leukemia
CCRF-CEM leukemia = system: CCRF-CEM leukemia

Measured: growth

C[C@]12CC[C@@H]3c4cc(O)c(O)cc4CC[C@H]3[C@@H]1CC[C@@H]2O
active: SNB-75 CNS -14.5% | SK-MEL-2 melanoma -16.8%
inactive: HCT-15 colon 30% | HT29 colon 96.4% | SNB-19 CNS 66.1% | U251 CNS 35.8% | PC-3 prostate 58.6% | SK-MEL-5 melanoma 26.5% | UACC-62 melanoma 33.8% | LOX IMVI melanoma 40% | SK-MEL-28 melanoma 39.6% | SN12C renal 50.7% | UO-31 renal 41.4% | TK-10 renal 87.5% | ACHN renal 42.9% | CAKI-1 renal 33.3% | A498 renal 100% | MOLT-4 leukemia 29.1%

COc1cccc(/C=C/C(=O)c2sc(Nc3ccc(O)cc3)nc2C)c1
inactive: HCT-15 colon 83.7% | HT29 colon 82% | SNB-75 CNS 84.1% | SNB-19 CNS 95.1% | U251 CNS 89.6% | PC-3 prostate 85.9% | SK-MEL-5 melanoma 95.4% | UACC-62 melanoma 94.4% | LOX IMVI melanoma 87.5% | SK-MEL-28 melanoma 102% | SK-MEL-2 melanoma 79.9% | SN12C renal 86.2% | UO-31 renal 62% | TK-10 renal 114% | ACHN renal 98.1% | CAKI-1 renal 105% | CCRF-CEM leukemia 13.3% | MOLT-4 leukemia 30.8%

COc1ccc(C(=O)c2cc(OC)c(OC)c(OC)c2)cc1/C=C/C(=O)c1ccc(O)cc1
active: HCT-15 colon -29.5% | U251 CNS 0.446% | LOX IMVI melanoma 0.734% | ACHN renal -62.8%
inactive: HT29 colon 26.2% | SNB-75 CNS 28.7% | SNB-19 CNS 34.8% | PC-3 prostate 54.1% | SK-MEL-5 melanoma 11.3% | UACC-62 melanoma 20.1% | SK-MEL-28 melanoma 22.5% | SK-MEL-2 melanoma 14.8% | SN12C renal 17.7% | UO-31 renal 36.4% | TK-10 renal 75.1% | CAKI-1 renal 24.8% | CCRF-CEM leukemia 10.7% | MOLT-4 leukemia 15.5%

CC(C)CCN(CCCNc1c2c(nc3ccccc13)CCCC2)CCC(C)C
inactive: HCT-15 colon 72.9% | HT29 colon 46.3% | SNB-75 CNS 76.8% | SNB-19 CNS 87.2% | U251 CNS 65.1% | PC-3 prostate 73.6% | SK-MEL-5 melanoma 83.1% | UACC-62 melanoma 97.2% | LOX IMVI melanoma 76.4% | SK-MEL-28 melanoma 86.2% | SK-MEL-2 melanoma 109% | SN12C renal 89.7% | UO-31 renal 56.5% | TK-10 renal 93.8% | ACHN renal 98% | CAKI-1 renal 76.5% | CCRF-CEM leukemia 74.3% | MOLT-4 leukemia 70.7%

COc1cc(NC(=O)CCl)ccc(=O)c1
inactive: HCT-15 colon 28.6% | HT29 colon 70.1% | SNB-75 CNS 72% | SNB-19 CNS 93% | U251 CNS 31.9% | PC-3 prostate 74.6% | SK-MEL-5 melanoma 75% | UACC-62 melanoma 57.2% | LOX IMVI melanoma 49.1% | SK-MEL-28 melanoma 85.4% | SK-MEL-2 melanoma 74.3% | SN12C renal 71.7% | UO-31 renal 64.3% | TK-10 renal 35.4% | ACHN renal 74.7% | CAKI-1 renal 31% | A498 renal 85.7% | CCRF-CEM leukemia 39.7% | MOLT-4 leukemia 50.1%

O=S(=O)(NCCNc1nccc(-c2c(-c3ccccc3)nc3sccn23)n1)c1ccc(O)cc1
inactive: HCT-15 colon 47.9% | HT29 colon 21.4% | SNB-75 CNS 28.7% | SNB-19 CNS 56.5% | U251 CNS 41.5% | PC-3 prostate 57.9% | UACC-62 melanoma 52.4% | LOX IMVI melanoma 31.4% | SK-MEL-28 melanoma 47.6% | SK-MEL-2 melanoma 49.7% | SN12C renal 40.3% | UO-31 renal 31.4% | TK-10 renal 62.2% | ACHN renal 25.8% | CAKI-1 renal 53.5% | CCRF-CEM leukemia 52.2% | MOLT-4 leukemia 28.7%
active: SK-MEL-5 melanoma 7.89%

COc1cc(OC)c(C(=O)/C=C/c2cccc(C#N)c2)c(OC)c1
active: HCT-15 colon 3.28% | HT29 colon 8.61% | U251 CNS 8.67% | SK-MEL-5 melanoma 7.71% | LOX IMVI melanoma -6.01% | SK-MEL-2 melanoma -34.8% | ACHN renal -33.9% | CCRF-CEM leukemia 2.65%
inactive: SNB-75 CNS 17.3% | SNB-19 CNS 14.8% | PC-3 prostate 32.1% | UACC-62 melanoma 10.9% | SK-MEL-28 melanoma 34.4% | SN12C renal 15.6% | UO-31 renal 12.4% | TK-10 renal 24.8% | CAKI-1 renal 15.9% | MOLT-4 leukemia 11.7%

NC(=O)NC(=O)/C=C/C(=O)OCCCl
inactive: HCT-15 colon 77.5% | HT29 colon 90% | SNB-75 CNS 80.3% | SNB-19 CNS 101% | U251 CNS 101% | PC-3 prostate 92.1% | SK-MEL-5 melanoma 106% | UACC-62 melanoma 104% | LOX IMVI melanoma 98.6% | SK-MEL-28 melanoma 100% | SK-MEL-2 melanoma 113% | SN12C renal 104% | UO-31 renal 89.2% | TK-10 renal 72.1% | ACHN renal 79.9% | CAKI-1 renal 99.6% | A498 renal 103% | MOLT-4 leukemia 96.9%

O=c1c2cccc3c(Nc4ccc(F)cc4)ccc(c32)c2nc3ccccc3n12
inactive: HCT-15 colon 71.1% | HT29 colon 92.6% | SNB-75 CNS 70.8% | SNB-19 CNS 77.6% | U251 CNS 92% | PC-3 prostate 77.2% | SK-MEL-5 melanoma 70.4% | UACC-62 melanoma 67.8% | LOX IMVI melanoma 83.6% | SK-MEL-28 melanoma 103% | SK-MEL-2 melanoma 103% | SN12C renal 87.8% | UO-31 renal 49.2% | TK-10 renal 75.3% | ACHN renal 87.9% | CAKI-1 renal 79.9% | A498 renal 66.2% | CCRF-CEM leukemia 94.1% | MOLT-4 leukemia 89.9%

CCn1c(=O)c2c(=O)c3c4c(oc3oc2c2ccccc21)C(=O)c1ccccc1C4=O
inactive: HCT-15 colon 79.6% | HT29 colon 63% | SNB-75 CNS 120% | SNB-19 CNS 90.2% | U251 CNS 57.7% | PC-3 prostate 42.4% | SK-MEL-5 melanoma 67.4% | UACC-62 melanoma 64% | LOX IMVI melanoma 32.4% | SK-MEL-28 melanoma 107% | SK-MEL-2 melanoma 79.9% | SN12C renal 87.2% | UO-31 renal 81.8% | TK-10 renal 112% | ACHN renal 79.6% | CAKI-1 renal 72.6%
active: CCRF-CEM leukemia 2.47% | MOLT-4 leukemia -24.5%

COc1cc(NCCN=C(N)NC(N)=NC(C)C)c2ncccc2c1
inactive: HCT-15 colon 100% | HT29 colon 61.2% | SNB-75 CNS 63.8% | SNB-19 CNS 84% | U251 CNS 79.7% | PC-3 prostate 73.4% | SK-MEL-5 melanoma 37.2% | UACC-62 melanoma 102% | LOX IMVI melanoma 89.2% | SK-MEL-28 melanoma 86.1% | SN12C renal 74.8% | UO-31 renal 81.7% | TK-10 renal 110% | ACHN renal 94.1% | CAKI-1 renal 95.3% | A498 renal 91.2% | MOLT-4 leukemia 67.5%
active: SK-MEL-2 melanoma -14.2%

CCCC(C(=O)OCC)C(C)OC(=O)OCC (stereo unspecified)
inactive: HCT-15 colon 99.9% | HT29 colon 104% | SNB-75 CNS 79% | SNB-19 CNS 106% | U251 CNS 102% | PC-3 prostate 102% | SK-MEL-5 melanoma 103% | UACC-62 melanoma 103% | LOX IMVI melanoma 99.1% | SK-MEL-28 melanoma 107% | SK-MEL-2 melanoma 94.7% | SN12C renal 101% | UO-31 renal 80.1% | TK-10 renal 98% | ACHN renal 107% | CAKI-1 renal 96.3% | A498 renal 118% | MOLT-4 leukemia 89.8%

NC(=S)NN=C1CCCCC1
inactive: HCT-15 colon 77.7% | HT29 colon 47.5% | SNB-75 CNS 105% | SNB-19 CNS 106% | U251 CNS 76.4% | PC-3 prostate 82.7% | SK-MEL-5 melanoma 99.2% | UACC-62 melanoma 90% | LOX IMVI melanoma 77.9% | SK-MEL-28 melanoma 98.3% | SK-MEL-2 melanoma 107% | SN12C renal 85.2% | UO-31 renal 79.8% | TK-10 renal 100% | ACHN renal 103% | CAKI-1 renal 103% | A498 renal 87% | CCRF-CEM leukemia 39.6% | MOLT-4 leukemia 68.8%

COc1cc(NS(C)(=O)=O)ccc1Nc1c2ccc([N+](=O)[O-])cc2nc2c(C)cccc12
inactive: HCT-15 colon 12.4% | SNB-19 CNS 21.2% | UACC-62 melanoma 16.2% | SK-MEL-28 melanoma 41.7% | SK-MEL-2 melanoma 25.4%
active: HT29 colon -0.0847% | SNB-75 CNS 5.27% | U251 CNS 0.458% | PC-3 prostate 8.53% | SK-MEL-5 melanoma -0.826% | LOX IMVI melanoma -3.95% | SN12C renal 2.9% | UO-31 renal -3.4% | TK-10 renal 5.21% | ACHN renal -30.9% | CAKI-1 renal -21.2% | A498 renal -23.5% | CCRF-CEM leukemia -11.8% | MOLT-4 leukemia -8.62%

O=S(=O)(O)CCl
inactive: HCT-15 colon 96.3% | HT29 colon 95.9% | SNB-75 CNS 86.1% | SNB-19 CNS 106% | U251 CNS 97.1% | PC-3 prostate 91.6% | SK-MEL-5 melanoma 103% | UACC-62 melanoma 100% | LOX IMVI melanoma 86.8% | SK-MEL-28 melanoma 102% | SK-MEL-2 melanoma 104% | SN12C renal 98.8% | UO-31 renal 91.6% | TK-10 renal 92% | ACHN renal 103% | CAKI-1 renal 103% | A498 renal 111% | MOLT-4 leukemia 99.4%

CCC1CCc2nc3sc(C(=O)Nc4ccccc4F)c(N)c3cc2C1 (stereo unspecified)
inactive: HCT-15 colon 35.3% | HT29 colon 39.5% | SNB-75 CNS 66.1% | SNB-19 CNS 76% | U251 CNS 65.5% | PC-3 prostate 67.3% | SK-MEL-5 melanoma 40.2% | UACC-62 melanoma 47.9% | LOX IMVI melanoma 62.8% | SK-MEL-28 melanoma 59.9% | SK-MEL-2 melanoma 52.1% | SN12C renal 89.8% | UO-31 renal 77.5% | TK-10 renal 73.7% | ACHN renal 69.4% | CAKI-1 renal 53.2% | A498 renal 44.7% | MOLT-4 leukemia 40%

O=C(CCCn1c(=O)c2sc3ccccc3c2n2nnc(-c3ccccc3)c12)NCCc1cnc[nH]1
inactive: SNB-75 CNS 28.2% | CAKI-1 renal 14.9% | A498 renal 95.6% | CCRF-CEM leukemia 42.6% | MOLT-4 leukemia 73.3%
active: HCT-15 colon -63.1% | HT29 colon -94.1% | SNB-19 CNS -12.3% | U251 CNS -51.2% | PC-3 prostate -14% | SK-MEL-5 melanoma -69.6% | UACC-62 melanoma -78.5% | LOX IMVI melanoma -16.7% | SK-MEL-28 melanoma -49.7% | SK-MEL-2 melanoma -49.2% | SN12C renal -78% | UO-31 renal -79.3% | TK-10 renal -62.4% | ACHN renal -37.9%
